Test results reported in PubChem BioAssay AID1159580 (chemical genetic matrix, 2015).
Values joined by “and” are separate entries in the source; they are usually repeats but may differ in a detail not shown here. Equal entries are not always repeated. The whole screen tested about 5,500 compounds, of which about 2,000 (36%) were called active. Another 18% or so got no clear call; they are omitted. Rule as the data show it: active = normalized growth mostly below about 0.91 (no sharp cut-off); inconclusive = no clear call, values can overlap the other calls; inactive = mostly above about 0.92. The list shows a part of the results.

Assay: chemical genetic growth profiling, strain panel (AID 1159580);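 also: tested at 20 µM; growth read once vehicle control cultures reached saturation at 30 °C; 1 = growth at the plate median or of vehicle wells; lower values mean less growth of the strain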
Conditions: S. cerevisiae deletion strains, growth OD

Measured: normalized growth

C=CC(C1=CC(=O)C(OC)=CC1=O)c1ccc(O)cc1 (configuration not stated)
inactive: locus YAL013W, strain DEP1, hits give low values 1.04 | locus YAL021C, strain ccr4, hits give low values 1.03 | locus YAL026C, strain drs2, hits give low values 0.977 | locus YAL030W, strain snc1, hits give low values 1.01 | locus YBL061C, strain skt5, hits give low values 0.996 | locus YBR009C, strain hhf1, hits give low values 0.99 | locus YBR021W, strain FUR4, hits give low values 1.04 | locus YBR023C, strain chs3, hits give low values 0.992 | locus YBR171W, strain sec66, hits give low values 1.02 | locus YBR229C, strain ROT2, hits give low values 0.945 | locus YBR231C, strain swc5, hits give low values 0.989 | locus YBR279W, strain paf1, hits give low values 1 | locus YCL011C, strain gbp2, hits give low values 0.998 | locus YCL016C, strain dcc1, hits give low values 0.99 | locus YCL029C, strain bik1, hits give low values 0.987 | locus YCL069W, strain vba3, hits give low values 1.01 | locus YCR088W, strain abp1, hits give low values 1.02 | locus YDL005C, strain med2, hits give low values 0.999 | locus YDL035C, strain GPR1, hits give low values 0.974 | locus YDL040C, strain nat1, hits give low values 0.999 | locus YDL074C, strain BRE1, hits give low values 0.987 | locus YDL101C, strain DUN1, hits give low values 0.986 | locus YDL185W, strain tfp1, hits give low values 0.944 | locus YDL192W, strain arf1, hits give low values 0.981 | locus YDR001C, strain nth1, hits give low values 1.01 | locus YDR069C, strain doa4, hits give low values 0.991 | locus YDR101C, strain arx1, hits give low values 0.991 | locus YDR137W, strain rgp1, hits give low values 0.989 | locus YDR150W, strain NUM1, hits give low values 1.01 | locus YDR159W, strain sac3, hits give low values 0.94 | locus YDR162C, strain NBP2, hits give low values 0.942 | locus YDR195W, strain ref2 1.03 | locus YDR297W, strain sur2, hits give low values 0.986 | locus YDR318W, strain mcm21, hits give low values 0.953 | locus YDR334W, strain swr1, hits give low values 1.02 | locus YDR335W, strain msn5, hits give low values 1.01 | locus YDR388W, hits give low values 0.964 | locus YDR392W, strain spt3, hits give low values 0.825 | locus YDR502C, strain sam2, hits give low values 0.967 | locus YEL003W, strain gim4, hits give low values 0.979 | locus YEL037C, strain rad23, hits give low values 1.01 | locus YEL061C, strain CIN8 (second series), hits give low values 1.01 | locus YEL061C, strain CIN8, hits give low values 0.992 | locus YER015W, strain faa2, hits give low values 0.995 | locus YER016W, strain bim1, hits give low values 1 | locus YER110C, hits give low values 0.927 | locus YER111C, strain swi4, hits give low values 0.998 | locus YER155C, strain BEM2 (second series), hits give low values 0.891 | locus YER155C, strain BEM2, hits give low values 1 | locus YER167W, strain BCK2, hits give low values 0.973 | locus YFR010W, strain ubp6, hits give low values 0.998 | locus YGL078C, strain dbp3, hits give low values 0.985 | locus YGL086W, strain mad1, hits give low values 1 | locus YGL167C, strain pmr1, hits give low values 1.01 | locus YGL173C, strain kem1, hits give low values 0.997 | locus YGL227W, strain vid30, hits give low values 0.999 | locus YGL240W, strain doc1, hits give low values 0.972 | locus YGL248W, strain PDE1, hits give low values 0.992 | locus YGL253W, strain hxk2, hits give low values 1.02 | locus YGR078C, strain PAC10, hits give low values 1.01 | locus YGR135W, strain pre9, hits give low values 0.963 | locus YGR252W, strain gcn5, hits give low values 0.904 | locus YHR013C, strain ard1, hits give low values 1.02 | locus YHR027C, strain rpn1, hits give low values 0.995 | locus YHR030C, strain SLT2, hits give low values 0.98 and 1.04 | locus YHR079C, strain IRE1 (second series), hits give low values 0.982 | locus YHR079C, strain IRE1, hits give low values 1.01 | locus YHR094C, strain hxt1, hits give low values 0.96 | locus YHR129C, strain ARP1, hits give low values 0.991 | locus YHR142W, strain chs7, hits give low values 1.01 | locus YHR200W, strain rpn10, hits give low values 0.965 | locus YIL066C, strain RNR3, hits give low values 0.92 | locus YIL073C, strain SPO22, hits give low values 0.964 | locus YIL125W, strain kgd1, hits give low values 0.987 | locus YIR030C, strain dcg1, hits give low values 0.991 | locus YJL092W, strain hpr5, hits give low values 1 | locus YJL095W, strain BCK1 (second series), hits give low values 0.998 | locus YJL095W, strain BCK1, hits give low values 1.03 and 1.06 | locus YJL115W, strain asf1, hits give low values 1.02 | locus YJL129C, strain trk1, hits give low values 1.03 | locus YJL134W, strain LCB3, hits give low values 0.978 | locus YJL154C, strain vps35, hits give low values 1.01 | locus YJL164C, strain tpk1, hits give low values 0.987 | locus YJL166W, strain qcr8, hits give low values 1 | locus YJL168C, strain set2, hits give low values 0.984 | locus YJL187C, strain SWE1 (second series), hits give low values 0.997 | locus YJL187C, strain SWE1, hits give low values 1 | locus YJR043C, strain POL32, hits give low values 0.941 | locus YJR066W, strain TOR1, hits give low values 0.983 | locus YJR075W, strain HOC1, hits give low values 1.01 | locus YKL009W, strain mrt4, hits give low values 0.957 | locus YKL068W, hits give low values 0.971 | locus YKL085W, strain MDH1 (second series), hits give low values 0.987 | locus YKL085W, strain MDH1, hits give low values 0.987 | locus YKL160W, strain elf1, hits give low values 0.985 | locus YKL190W, strain CNB1, hits give low values 1.01 | locus YKR001C, strain vps1, hits give low values 0.966 | locus YKR026C, strain gcn3, hits give low values 1.01 | locus YKR091W, strain srl3, hits give low values 1.01 | locus YLL001W, strain dnm1, hits give low values 0.958 | locus YLL026W, hits give low values 1 | locus YLL041C, strain sdh2, hits give low values 1.01 | locus YLR027C, strain aat2, hits give low values 1 | locus YLR039C, strain RIC1, hits give low values 1.02 | locus YLR058C, strain SHM2, hits give low values 0.925 | locus YLR102C, strain apc9, hits give low values 0.984 | locus YLR113W, strain HOG1, hits give low values 0.967 | locus YLR221C, strain rsa3, hits give low values 0.989 | locus YLR258W, strain gsy2, hits give low values 1.01 | locus YLR262C, strain YPT6 (second series), hits give low values 0.996 | locus YLR262C, strain YPT6, hits give low values 1.01 | locus YLR268W, strain sec22, hits give low values 1.01 | locus YLR320W, strain mms22, hits give low values 0.988 | locus YLR330W, strain CHS5, hits give low values 1 | locus YLR342W, strain FKS1 (second series), hits give low values 0.935 | locus YLR342W, strain FKS1, hits give low values 0.987 | locus YLR357W, strain rsc2, hits give low values 0.993 | locus YLR370C, strain arc18, hits give low values 1.01 | locus YLR371W, strain rom2, hits give low values 0.965 | locus YLR384C, strain iki3, hits give low values 1.03 | locus YLR418C, strain cdc73, hits give low values 0.933 | locus YML016C, strain PPZ1, hits give low values 0.976 | locus YML032C, strain rad52, hits give low values 0.947 | locus YML120C, strain ndi1, hits give low values 1 | locus YML124C, strain tub3, hits give low values 0.99 | locus YMR058W, strain fet3, hits give low values 1.01 | locus YMR078C, strain ctf18, hits give low values 0.989 | locus YMR125W, strain sto1, hits give low values 1.02 | locus YMR129W, hits give low values 1 | locus YMR205C, strain PFK2, hits give low values 0.992 | locus YMR223W, strain ubp8, hits give low values 0.967 | locus YMR231W, strain pep5, hits give low values 1.01 | locus YMR263W, strain SAP30, hits give low values 1.01 | locus YMR307W, strain GAS1, hits give low values 1.06 | locus YNL067W, strain RPL9B, hits give low values 1.06 | locus YNL071W, strain lat1, hits give low values 1.01 | locus YNL153C, strain GIM3, hits give low values 1.01 | locus YNL183C, strain NPR1, hits give low values 0.983 | locus YNL209W, strain ssb2, hits give low values 0.994 | locus YNL233W, strain BNI4, hits give low values 1.01 | locus YNL248C, strain rpa49, hits give low values 1 | locus YNL250W, strain rad50, hits give low values 0.98 | locus YNL271C, strain bni1, hits give low values 0.99 | locus YNL298W, strain CLA4, hits give low values 0.961 | locus YNL307C, strain MCK1, hits give low values 0.969 | locus YNL322C, strain KRE1 (second series), hits give low values 0.981 | locus YNL322C, strain KRE1, hits give low values 0.994 | locus YNR049C, strain mso1, hits give low values 1.01 | locus YNR052C, strain pop2, hits give low values 0.981 | locus YOL012C, strain htz1 1.04 | locus YOL147C, strain pex11, hits give low values 0.969 | locus YOR001W, strain rrp6, hits give low values 0.986 | locus YOR061W, strain CKA2, hits give low values 0.954 | locus YOR069W, strain VPS5, hits give low values 0.986 | locus YOR070C, strain gyp1, hits give low values 0.982 | locus YOR080W, strain dia2, hits give low values 0.992 | locus YOR083W, strain WHI5, hits give low values 0.977 | locus YOR106W, strain vam3, hits give low values 0.989 | locus YOR136W, strain idh2, hits give low values 0.976 | locus YOR144C, strain elg1, hits give low values 0.98 | locus YOR184W, strain ser1, hits give low values 0.941 | locus YOR231W, strain MKK1, hits give low values 1.03 | locus YOR265W, strain rbl2, hits give low values 1 | locus YOR270C, strain vph1, hits give low values 1.02 | locus YOR290C, strain snf2, hits give low values 0.984 | locus YOR316C, strain cot1, hits give low values 0.982 | locus YPL051W, strain arl3, hits give low values 0.979 | locus YPL078C, strain atp4, hits give low values 0.98 | locus YPL106C, strain sse1, hits give low values 1.01 | locus YPL240C, strain hsp82, hits give low values 1.01 | locus YPL241C, strain CIN2, hits give low values 0.983 | locus YPL256C, strain CLN2, hits give low values 1.06 | locus YPR119W, strain clb2, hits give low values 0.99 | locus YPR141C, strain kar3, hits give low values 0.984 | locus YPR163C, strain tif3, hits give low values 0.979 | locus YPR167C, strain met16, hits give low values 0.974 | strain wtn01, hits give low values 0.994
